Measurements taken from PubChem BioAssay AID2241 (Broad Institute, 2010).
The campaign covered roughly 21,000 compounds. About 110 (0.52%) were called active.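 The calls were made as follows: active = most replicate scores above 10, or exactly half above 10 with mean activity above 10; inconclusive = mean activity below 10 while half the replicates exceed 10; inactive = most replicate scores below 10.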 The full list was thinned out, with actives kept by preference.

assay: inducers of caspase activity in MEF A1-2A-BIM cells, primary screen, A1 inhibitor project, cell-based, CaspaseGlo luminescence (AID 2241); details: caspase-Glo luminescence, 3 h, active compounds read high, percent of clofoctol signal, DMSO as zero, concentration not given here;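 also: effector caspase 3 and 7 activity cleaving a DEVD luciferin substrate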

Caspase activation, inactive:
CC1(C)CC(=O)C(C=NCc2cccnc2)=C(O)C1 1.24%
C[C@@H]1CN([C@H](C)CO)C(=O)c2cc(NC(=O)Nc3ccccc3)ccc2O[C@H]1CN(C)S(=O)(=O)c1ccc(F)cc1 -0.342%
Cc1noc(C)c1S(=O)(=O)Nc1ccc2c(c1)C(=O)N([C@@H](C)CO)C[C@H](C)[C@H](CN(C)C(=O)Nc1ccc(C(F)(F)F)cc1)O2 -0.257%
CCc1nnc(NC(=O)c2cc(S(=O)(=O)N3CCc4ccccc43)cn2C)s1 1.26%
O=C(CCn1c(=S)[nH]c2cc3c(cc2c1=O)OCO3)NC1CCCC1 -1.11%
COc1ccccc1C(=O)N/C(=C\c1ccccc1)C(=O)N1CCOCC1 -0.546%
CC1CCN(S(=O)(=O)c2ccc3nc(-c4ccccn4)cc(C(=O)NC4CCCC4)c3c2)CC1 -1.16%
Cc1nc2ccccn2c1-c1ccnc(SCC(=O)c2ccc(Cl)cc2)n1 2.75%
Cc1ccc(Nc2nc(C)cc(C)c2C(N)=O)cc1 0.407%
COc1nnc(-c2ccc(C)c(S(=O)(=O)N(C)C)c2)c2ccccc12 0.109%
Cc1ccc(S(=O)(=O)N(CC(=O)Nc2cccnc2)c2cc(C)cc(C)c2)cc1 0.203%
NC(=S)c1nc(-c2ccccc2)oc1N -1.84%
Cc1ccc(-n2c(C)cc(C=C3C(=O)c4ccccc4C3=O)c2C)cc1 -6.47%
C/C=C(/C)C(=O)O[C@H]1CC(C)(C)C[C@H]2C3=CCC4[C@@]5(C)CC[C@H](O[C@@H]6O[C@H](C(=O)O)[C@@H](O[C@@H]7O[C@H](CO)[C@H](O)[C@H](O)[C@H]7O[C@@H]7O[C@H](CO)[C@@H](O)[C@H](O)[C@H]7O)[C@H](O)[C@H]6O[C@@H]6O[C@@H](C)[C@H](O)[C@@H](O)[C@H]6O)C(C)(C)C5CC[C@@]4(C)[C@]3(C)[C@@H](O)[C@@H](O)[C@@]12CO (stereo partly drawn) -2.44%
CCC(CC)NC(=O)C1c2ccccc2Oc2ccccc21 0.418%
O=C(CNC(=S)N(Cc1ccccc1)Cc1ccccc1F)N1CCCC1 0.68%
O=C(/C=C/c1ccccc1)c1ccc(O[C@@H]2O[C@H](CO)[C@@H](O)[C@H](O)[C@H]2O)cc1O -0.127%
Cc1cc(C)n(CCc2nc3c4ccccc4n(Cc4ccc(Cl)cc4)c(=O)n3n2)n1 -0.449%
